Assay results taken from PubChem BioAssay (Tox21).
Results filed as inconclusive are left out. A number with no mark means an inactive call. The call rests on the fitted dose curve.

Test: qHTS assay to identify small molecule agonists of the endoplasmic reticulum stress response signaling pathway - cell viability counter screen (AID 1159517); further: nearly all actives have a fitted effect of over 50% in size
Settings: ESRE-bla HeLa viability, CellTiter-Glo luminescence, 5 h; series mostly up to 61 µM; activity change, negative = cytotoxicity: at the top concentration
Source text: U.S. Tox21 Program National Center for Advancing Translational Sciences [NCATS] NIH Chemical Genomics Center [NCGC] U.S. Environmental Protection Agency [EPA] National Institutes of Environmental Health Sciences [NIEHS] National Toxicology Program [NTP] U.S. Food and Drug Administration [FDA] Tox21 Assay Overview: Endoplasmic Reticulum (ER) plays an important role in cellular signaling, protein folding/maturation, stress response, lipid biosynthesis, calcium storage and release etc. Under stress conditions, proteins in ER misfold or unfold, and leading to the expression of ER stress responsive genes. ER stress has been associated with a variety of pathophysiological conditions such as cancer, inflammation, neurodegenerative diseases, diabetes, ischemic heart disease etc. To identify the compounds that induce ER stress response, an ER stress reporter cell line, CellSensor ESRE-bla HeLa (Life Technologies, Carlsbad, CA) containing a beta-lactamase reporter gene under control of the Endoplasmic reticulum Stress Response Element (ESRE) was used to screen Tox21 10K compound library. The cytotoxicity of the Tox21 compound library against the ESRE-bla HeLa cell line was tested in parallel by measuring cell viability using the CellTiter-Glo assay in the same wells.
Tox21 Assay Protocol Summary: ESRE-bla HeLa cells were dispensed at 1,500 cells/6 uL of assay medium per well into black wall/clear-bottom 1536-well plates using a Multidrop Combi (ThermoFisher Scientific, Waltham, MA) dispenser. After the assay plates were incubated at 37 C and 5% CO2 for an overnight, 23 nL of compounds dissolved in DMSO, positive controls or DMSO only was transferred to the assay plate by a Pintool station (Kalypsys, San Diego, CA). The assay plates were incubated at 37 C and 5% CO2 for 5 hr. One uL of LiveBLAzer B/G FRET substrate (Life Technologies) was added using a FRD (Flying Reagent Dispenser, Aurora Discovery, San Diego, CA) and the plates were incubated at room temperature for 2 hr. Fluorescence intensity (405 nm excitation, 460 nm and 530 nm emissions) was measured using an Envision plate reader (PerkinElmer, Shelton, CT). For cytotoxicity, 4 ul/well of CellTiter-Glo reagent was added into the assay plates using an FRD. After 30 min incubation at room temperature, the luminescence intensity was measured using a ViewLux plate reader (PerkinElmer).
On the % scale 0 is the no-effect control and ±100 the full control effect.

SMILES | activity change, negative = cytotoxicity
COC(=O)C1CC(=O)C(C(=O)OC)CC1=O (stereo not given) | 4.71% [at 6.95 µM]
CC(C)C(=O)OCCc1ccccc1 | -4.94%
CC(C)CCCC(C)(C)O | 11.1%
O=C(Nc1ccc(Cl)c(Cl)c1)C1CC1 | 0.774%
CC(C)NCC(O)COc1cccc2[nH]ccc12 (stereo not given) | -4.01%
CCCOC(OCCC)OCCC | 10.5%
Cc1c(I)c(=O)n(-c2ccccc2)n1C | 10.9%
O=S(=O)(O)c1cc(O)c2ccc(Nc3ccccc3)cc2c1 | -9.89%
BrCc1cccc(Oc2ccccc2)c1 | -17.7%
NCCS | 9.14%
CC1(CO)CN(c2ccccc2)NC1=O (stereo not given) | 3.25%
CCCCN | -4.1%
CC(=O)OC(C)OC(=O)C(C)c1ccc(-c2ccccc2)c(F)c1 (stereo not given) | -6.63%
CC(=O)NCCCCCC(=O)O | -4.16%
Cc1ccc2ccc(Cl)cc2n1 | -1.12%
CC(=O)Nc1ccc(S(=O)(=O)Cl)cc1 | -10.7%
COC(=O)[C@@H]1[C@H]2C[C@H]3c4[nH]c5ccccc5c4CCN3C[C@@H]2CC[C@@H]1O | 0.0445%
O=C(OCC1(COC(=O)c2cccnc2)CCCC(COC(=O)c2cccnc2)(COC(=O)c2cccnc2)C1O)c1cccnc1 | -0.564%
CCOC(=O)c1ccc(OC(=O)CCCCCN=C(N)N)cc1 | 5.14%
O=C(c1ccc(O)cc1)c1ccc(O)c(O)c1O | -16.7% [at 78.8 µM]

SMILES | activity change, negative = cytotoxicity
O=C(O)C(=O)Cc1ccccc1 | 5.7%
CN1C(C)(C)CCCC1(C)C | -4.5%
Nc1ncnc(Nc2ccccc2)n1 | 7.85%
Nc1ccc(S(=O)(=O)Nc2ccc(Cl)nn2)cc1 | -27.3%
CC(C)N(c1ccccc1)C(C)C | 4.43%
CC(C)C(=O)OCc1cccc(OC(=O)[C@@H]2N3C(=O)[C@@H](NC(=O)Cc4ccccc4)[C@H]3SC2(C)C)c1 | 17.2%
CC1COc2ccccc2N1 (stereo not given) | -9.06%
NC(CO)C(=O)NNCc1ccc(O)c(O)c1O (stereo not given) | -7.4%
CN(C)C(=O)CNC(=O)Cc1ccccc1 | -10.8%
CCCCCCCCC(=O)Cl | 13.2% [at 78.8 µM]
Cc1cc(NC(=O)C2=C(O)c3ccccc3S(=O)(=O)N2C)no1 | -11.6%
O=S(=O)(O)c1ccc2cc(O)c(S(=O)(=O)O)cc2c1 | -0.331%
CC/C=C\CC1=C(C)CCC1=O | 6.9%
CCCC/C=C\CCCCCCCCCC=O | -1.29%
CC(N)C(=O)OC(C)(C)Cc1ccc(Cl)cc1 (stereo not given) | 5.91%
OCCC(F)(F)C(F)(F)C(F)(F)C(F)(F)C(F)(F)C(F)(F)C(F)(F)C(F)(F)F | 18.6%
Cc1cccc(OCC(O)CNC(C)(C)C)c1C (stereo not given) | -6.45%
CC(=O)/C=C/C1C(C)=CCC(C)C1(C)C (stereo not given) | -17%
COc1cc(C(=S)N2CCOCC2)cc(OC)c1OC | -0.609%
Nc1ccc([N+](=O)[O-])c(N)c1 | 20.9%
